# PME-1 primary: blocks human protein phosphatase methylesterase 1. recombinant PME-1, FP-Rh probe fluorescence polarization. Q9Y570. 320,000 tested, 0.53% active. inhibition, % at 5.9 µM;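 active = inhibition above the campaign mean of all compounds plus 3 SD, cut at about 26% in these data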;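 note: competitive labeling of PME-1 active site by serine hydrolase directed probe; 0% = PME-1 with DMSO and 100% = wells lacking PME-1 enzyme; inhibitors block probe labeling so polarization falls and inhibition rises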
# LYPLA1 counter: blocks human lysophospholipase 1, a PME1 counter-screen; AID 2174; recombinant LYPLA1, FP-Rh probe fluorescence polarization; inhibition, % at 5.9 µM; O75608; 320,000 tested, 0.16% active;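 active = inhibition above the mean of all tested compounds plus 3 SD, set per campaign, cut at about 14% in these data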;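 note: inhibitors block serine hydrolase probe labeling of LYPLA1 so polarization falls; 0% = enzyme with DMSO and 100% = wells lacking LYPLA1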
# GSTO1 counter: counter-screen for RBBP9 inhibitors: inhibitors of human GSTO1. P78417. recombinant GSTO1, activity-based probe fluorescence polarization. inhibition, % at 5.96 µM. 300,000 tested, 1.1% active. AID 1974;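 active = inhibition above the campaign mean inhibition plus 3 SD, cut at about 35% in these data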;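 note: 0% = GSTO1-1 with DMSO and 100% = wells lacking GSTO1-1 enzyme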
# Target sequence (P78417 whole entry, looked up): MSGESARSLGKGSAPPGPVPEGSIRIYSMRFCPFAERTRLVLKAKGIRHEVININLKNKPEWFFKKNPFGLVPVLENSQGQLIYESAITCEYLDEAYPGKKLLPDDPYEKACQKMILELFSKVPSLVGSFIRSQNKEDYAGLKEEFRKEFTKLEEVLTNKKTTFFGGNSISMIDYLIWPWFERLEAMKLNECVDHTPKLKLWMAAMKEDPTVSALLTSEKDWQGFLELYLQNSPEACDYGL
# Fam108B counter: blocks mouse Fam108B hydrolase in RBBP9 counter-screen. recombinant Fam108B, FP-Rh probe fluorescence polarization. inhibition, % at 9.51 µM. 300,000 tested, 0.33% active. AID 1947;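 active = inhibition above the screen mean inhibition plus 3 SD, computed separately per campaign, cut at about 18% in these data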;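 note: inhibitors lower polarization as less probe binds the enzyme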
# LYPLA2 counter: blocks human lysophospholipase 2, a PME1 counter-screen | AID 2177 | O95372 | inhibition, % at 5.9 µM | recombinant LYPLA2, FP-Rh probe fluorescence polarization | 320,000 tested, 0.38% active;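 active = inhibition above the screen-wide mean plus 3 SD, limit set per campaign, cut at about 26% in these data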;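 note: 0% = LYPLA2 with DMSO and 100% = wells lacking LYPLA2 enzyme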
# PAD4 inh: inhibitors of human PAD4. Q9UM07. recombinant PAD4, RCA probe fluorescence polarization. inhibition, % at 6.36 µM. 330,000 tested, 0.41% active. AID 485272;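 active = percent inhibition above a cutoff equal to the mean of all tested compounds plus 3 SD, cut at about 15% in these data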;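 note: 0% = PAD4 with RCA probe and DMSO and 100% = probe without PAD4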
# An asterisk follows results filed as active; . = no result shown. In the library only some 1.8% were active in any assay of this set; here they are far more common.
SMILES,PME-1 primary,LYPLA1 counter,GSTO1 counter,Fam108B counter,LYPLA2 counter,PAD4 inh
CC1(C)CC(=O)C2=C(C1)N(CCN1CCOCC1)C1=C(C(=O)CC(C)(C)C1)C2c1cccc(F)c1,28*,2,4,-1,-2,3
O=C(CNC(=O)c1ccccc1F)NCC(c1cccs1)N1CCOCC1 (centres undefined),0,-1,.,.,1,6
COc1ccccc1C1Nc2cccc3cccc(c23)N1,8,-6,50*,2,-4,-9
CS(=O)(=O)N1N=C(c2ccccc2)CC1c1ccc2c(c1)OCO2 (centres undefined),28*,-9,3,-7,-11,-10
CCOC(=O)CCc1c(C)nc(SCCCn2c(=O)[nH]c3ccccc32)c(C#N)c1C,26*,2,1,-4,7,-5
O=C(CN1CCN(c2ccccn2)CC1)Nc1ccc(Cl)c(C(F)(F)F)c1,8,2,11,-5,3,-1
CCN(CC)C(=O)CSc1nc2c(sc(=S)n2-c2ccccc2)c(=O)n1Cc1ccco1,63*,-5,-3,5,1,5
CCCc1cc(NC(=O)CCl)n(-c2ccccc2)n1,3,-1,101*,1,-2,1
Fc1ccc2[nH]c3c(N4CCN(c5ccccc5)CC4)ncnc3c2c1,46*,0,1,16,1,-1
Cc1ccccc1Nc1nc(-c2sc(NC(=O)c3ccc([N+](=O)[O-])cc3)nc2C)cs1,5,-17,3,14,-13,6
Cc1ccc(Nc2cc(=O)oc3ccccc23)c(C)c1,1,-1,-3,-1,3,2
COc1ccc(O)c(/C=N/NC(=O)CN2CCS(=O)(=O)CC2)c1,0,-4,2,1,2,-2
CC(=O)c1sc2nc(-c3ccco3)ccc2c1N,-7,2,39*,16,6,-4
O=C1CCCC(=O)N1c1ccc(F)cc1,-7,-2,0,1,5,-3
Cc1cccc(N2CCN(S(=O)(=O)c3c(C)[nH]c(C)c3C(=O)N3CCCC3)CC2C)c1 (centres undefined),0,3,-3,5,8,-5
Cc1cc(C(=O)N/N=C2\CC(=O)c3ccccc32)c(C)n1-c1ccc(F)cc1,10,-4,55*,6,6,-5
O=[N+]([O-])c1ccc(N/N=C/c2cccc(O)c2O)c(S(=O)(=O)N2CCOCC2)c1,31*,-11,46*,-6,-5,-3
O=C(O)CCCNc1cc(N2CCC3(CC2)OCCO3)c2noc3c2c1C(=O)c1ccccc1-3,-2,1,54*,35*,-1,18*
N#CCCN1CCN(C2=NC(=O)/C(=C\c3cccs3)S2)CC1,-3,2,11,6,29*,-4
CCOc1c(C)cnc2c1c(=O)n(CC(=O)NCC1CCCO1)c(=O)n2C (centres undefined),-2,-1,3,1,-1,-1
O=C(CCl)Nc1ccc(N2CCCCCC2)cc1,-4,-1,95*,3,-2,2
CCN(CC(=O)NC1CCS(=O)(=O)C1)S(=O)(=O)c1cc(C)ccc1C (centres undefined),4,0,2,3,1,0
Cc1ccc2[nH]c(=O)c(CN(C(=O)c3cccc([N+](=O)[O-])c3)C(C)C)cc2c1,0,4,-3,3,4,0
O=C(CSc1ccc(Cl)cc1)c1ccco1,2,-2,37*,11,7,0
COc1cc(/C=N/NC(=O)CSc2cc(C)c(Br)cc2C)ccc1O,21,-5,6,8,0,4
COC(=O)N1C(=O)[C@@](c2ccccc2)(C(C)C)N1C(=O)OC,11,0,3,1,3,-3
C[C@@]12C(=O)N(CCc3c[nH]c4ccccc34)CC(=O)N1[C@H]1c3ccccc3OC[C@@H]1[C@@H]2c1ccccc1,12,-7,.,.,-2,0
CCCCCC(=O)Nc1ccc(C(=O)CN2C(=O)NC3(CCCCCC3)C2=O)cc1,-3,-3,6,1,-4,0
Cc1ccc(Nc2nc(-c3ccc(S(=O)(=O)N4CCCC4)cc3)cs2)cc1C,12,-14,-6,8,-5,-2
